Results published in the supplement of paper PMC11417369.
± gives the standard deviation of the averaged measurements. The full ranking holds about 25,000 sequences; the median of “ln(normalized median fluorescence intensity)” is about 8.9, and the highest 2% start at about 10. This is one part of a sample in which the highest values are shown more often than they occur.

system: PfAP2-LT AP2 domain (GST-tagged); experiment: gcPBM binding intensity (ln(normalized median fluorescence intensity)); higher = stronger DNA binding
How it was run: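 An Agilent 4 × 180k array carrying primer-extended double-stranded 36-bp intergenic genomic probes and negative controls received GST-tagged P. falciparum DNA-binding domains expressed in E. coli, about 25 μg on average, for 1 h. The binding buffer contained 1× PBS, 1% milk, 0.2 mg/ml BSA, 0.5% salmon testes DNA and 0.03% Triton X-100. Binding intensity is the top Masliner-normalised natural-log median intensity across replicate spots of either probe orientation, read after Alexa488 anti-GST antibody staining and a 488 nm scan.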

Sequence | gcPBM binding intensity (ln)
TACAGACATAGACACACACACACGCATAAAAAAAAA [CACACA_site6820] | 10 ± 0.51
CATATACATACACATACACACATACAGACATACACA [CACACA_site6919] | 9.63 ± 0.2
TATTTGTAAATCGATACACACATATAGATTAATATA [CACACA_site6237] | 8.88 ± 0.35
CACTAAAAGAAACACACACACACACCCATATATATA [CACACA_site4151] | 10.2 ± 0.23
AACCATTGGGAAAGGGTGCACATATATATATATATA | 10.09 ± 0.099
TACATATATAAAAAAACACACACATATATATATATA [CACACA_site8315] | 9.665 ± 0.021
AATATGAATATCTATACACACACATATATATACACA [CACACA_site8459] | 9.45 ± 0.26
TCCTGTTGAGAATGGCGTACATATAAATATTATATA [XGTACX_site1841] | 8.55 ± 0.42
CAATGTTGTACATACACACACACAAAAAAAAAATAA [CACACA_site2407] | 9.6 ± 0.45
ACATCAAGCAGACACACACACACACGCACACGCACA [CACACA_site6309] | 10.4 ± 0.17
TTCTGAACAAAATTATATATTTATTTTTATTTTCAT [CACACA_negctrl_site422] | 8.48 ± 0.5
TCTTTTTTTTTTACTAGTACTTAAAAAAAAAATATG [XGTACX_site4395] | 8.28 ± 0.55
ATACAATAAAGGTGTACACATATATGATGCAAGATG [CACACA_site5897] | 9.29 ± 0.52
ATAAATACTAGGCACACACACATATAGATTTATATA [CACACA_site7064] | 9.77 ± 0.47
TAAGTTTGTCAATCAACACACACCTATTTATTATAT [CACACA_site3919] | 9.11 ± 0.35
GTTTATATTAAACAAACACACACATATATATATATA [CACACA_site8749] | 9.57 ± 0.18
ATTTATATATATGTATGTACGTATGTGTGTATATGT [XGTACX_site7587] | 9.36 ± 0.35
AAAATAAGAAAACAAATGCACACCATTTATATAGAT [CACACA_site1055] | 9.03 ± 0.39
AAAAAAAAAAAAAATACACACACACCGATATATATA [CACACA_site8142] | 9.775 ± 0.092
AAGGATCACCCACAAACACACATATATATATATATA [CACACA_site559] | 10.2 ± 0.28
ATTTTTTTTATTCAATGTACTTTTTTTTATATATAT [XGTACX_site4978] | 8.8 ± 0.45
AATTATTTATTGAGAGTGCAACAAATTATTTCAAAT [GTGCAC_site9461] | 8.44 ± 0.49

Sequence | gcPBM binding intensity (ln)
AAAAAAAAAAAAAACACACACACACGCATAAATATA [CACACA_site6217] | 9.95 ± 0.28
AACAAATACGAACACACACACACACTAAAAAAAAAA [CACACA_site6386] | 10.3 ± 0.2
ATATTTAGGAAAAATAGTACACATTTAAATAATAAT [XGTACX_site7989] | 8.68 ± 0.47
AACTTACTTGGACATACACACATATATATATATATA [CACACA_site2978] | 9.78 ± 0.3
AAACATAAGGGACACACACACATATATATATATATA [CACACA_site5920] | 10.2 ± 0.27
TATAAAAGTAGACACACACACATATAAATATAAATA [CACACA_site6567] | 9.66 ± 0.27
AAAGAAAAAAAAAAAACACACAAAAAAAATCAAAAT [CACACA_site2871] | 9.04 ± 0.57
GGTATACTCAAGTATACACACATATATATATATATA [CACACA_site5746] | 9.64 ± 0.49
AAATTGTCAAAACACGCACACACATATACATAATAA [CACACA_site1743] | 9.62 ± 0.36
AAACAAAATGGTAACACACACATATATAAATATGTA [CACACA_site6994] | 9.38 ± 0.47
TTAAATGGAAAAATATGTACATATATATATATATTT [XGTACX_site2286] | 8.84 ± 0.35
TACGTAAAAATAGGACGTACTTATTTAGAAACCATA [XGTACX_site2498] | 8.72 ± 0.49
TATATATATATATTATGTACTCATTTATTATCTTTT [XGTACX_site8051] | 9.04 ± 0.43
TTGTTTCAAAATTAAACACACACAAAAAAAAAAAAA [CACACA_site8856] | 8.86 ± 0.52
TTTAAAAAAAGCAGTACATGCAAAATAATAACAAGC [TGCATGCA_site392] | 9.2 ± 0.48
GCCAAAAGGATATGCACACACACACCCATATATATA [CACACA_site2198] | 9.94 ± 0.42
GGCATATATATATGCACACATACATATATACATGTG [CACACA_site3859] | 9.7 ± 0.3
GGAATATAAATACATACACACATATATATATATATA [CACACA_site4998] | 10 ± 0.33
ATAAAATGAACAAACACACACACATATATTTATATA [CACACA_site7181] | 9.84 ± 0.16
ATAACAATTATTTGTCGACACACGTATATGTTATTT [CACACA_site1766] | 9.41 ± 0.38
ATAATAAATGATAGCACACATATGTACATAAATACA [CACACA_site4634] | 9.24 ± 0.31
CACACTAAAAGACACACACACACACGCATATAAATA [CACACA_site7874] | 10.3 ± 0.4

Sequence | gcPBM binding intensity (ln)
ATAAAATCTTAATCAACAAACAAACAAAAAAAAAAT [CACACA_negctrl_site1161] | 8.77 ± 0.48
ACATCAAGCGGACACACACACACACCGACAGACACA [CACACA_site4361] | 10.2 ± 0.33
AAATGGGCTTATTTATGTACTTAAATATATCTACCC [XGTACX_site3823] | 8.85 ± 0.61
AAAAGATAATTATGCACACACACACCCCCACCCAAC [CACACA_site2570] | 10.38 ± 0.064
TAACATGATATATAATGTACATATAAGATATTTATA [XGTACX_site4383] | 8.79 ± 0.45
ATATATATATATATATGTACATATGTATATTTTTTT [XGTACX_site1299] | 9.77 ± 0.44
TCATTCATATGTTACACACACACACCCACATAAAAA [CACACA_site3245] | 9.8 ± 0.23
CAATCAACAAAACATACACACACATATATATATATA [CACACA_site8979] | 10 ± 0.33
TTTTGGTATACGTAATTATATAATATGTTAATCAAT [CACACA_negctrl_site645] | 8.61 ± 0.36
ATGTAGAGTAATAGTTGTACAAGGTGTATATCTCAT [XGTACX_site6370] | 9.29 ± 0.57
TAAAAAATATTATATACACACAGTATAAAAAAAAAT [CACACA_site4012] | 8.95 ± 0.49
AAAAAAAAAAAAGAACGTACAAATTAATTTATAGAA [XGTACX_site5584] | 8.73 ± 0.57
CAACATATATTAATATGTACATATATATAGATATAT [XGTACX_site4107] | 8.81 ± 0.44
TAAAAAAAAAAAAATACACACACACCGATATATATA [CACACA_site8498] | 9.76 ± 0.19
ATTGTATAAAAATGTACATGCAATAAATTTAGTTCT [TGCATGCA_site675] | 8.77 ± 0.42
TTTATTAAACTTGACACACACACACCCACATATATA [CACACA_site760] | 9.8 ± 0.28
ACCTACATAACATACACACGCATATATATAATTTTA [CACACA_site2847] | 9.22 ± 0.33
TTTATTAATAATTATACACACATATAAAATGAATAA [CACACA_site1359] | 8.58 ± 0.51
TAACTTTGAAAAGATGGTACACAATAATATATATAT [XGTACX_site8667] | 8.83 ± 0.35
GATACCTATAGACACACACACATACCTATATACATA [CACACA_site7586] | 9.66 ± 0.47
TGAACATGTTAAAATAAACACACAGCTAAGGTTTTT [CACACA_site7934] | 8.94 ± 0.4
AAATAACACATATATACACACATATAAATATAATAT [CACACA_site2692] | 9.29 ± 0.34

Sequence | gcPBM binding intensity (ln)
TATAGATGTGGTTTATGTACATACTATAAAAAATCA [XGTACX_site1400] | 8.7 ± 0.49
CCCCCCGTGTTATATACACACATAATCAAATAAAAT [CACACA_site4111] | 11.1 ± 0.44
TATTTTTTTTTTTTTTTTTTTTTTATATATACATAT [CACACA_negctrl_site23] | 8.61 ± 0.52
TATATAAATAGATACACACATACATACATACATACA [CACACA_site260] | 9.61 ± 0.37
TTCGTTATATTTTGATGTACTGATTCATATATATAT [XGTACX_site1835] | 9.09 ± 0.42
TAAAAAAAAACATATACACACAAAAACGTACACATA [CACACA_site1354] | 9.31 ± 0.3
GTATATTGTACCATCACACATGTAAAACATAGATGT [CACACA_site5359] | 8.94 ± 0.43
TTGGTCTTTTAAAAAAGTACAAAAAAAAAAAAAAAA [XGTACX_site1665] | 8.08 ± 0.55
CACGCATACAGACACACACACACACCGATATATATA [CACACA_site8113] | 10.1 ± 0.37
CACAAACACCCAAACACACACACACCGACATACATA [CACACA_site4410] | 10.1 ± 0.46
TAAATTAAAAGACACACACACAAAAAAAAAAAAAAA [CACACA_site7131] | 9.4 ± 0.44
TTAATATTTTGATGTGTACACATTAAAATAGTTTTA [CACACA_site5712] | 8.46 ± 0.48
TAATAAATAAATGACACACACACACCCAAAAAAAAA [CACACA_site2623] | 10.1 ± 0.41
TACAAAATGGGGAACACACACATATATATATATATA [CACACA_site3844] | 10.2 ± 0.05
ATAAAAAAAGGACACACACACATATATTTATTTATA [CACACA_site7438] | 9.71 ± 0.19
ATATATAATATTTTTATTTTTATTTTTTTTTTATGA [TGCATGCA_negctrl_site577] | 8.34 ± 0.49
ACCCATAAAAAGGATACACACACACCCACCCATATA [CACACA_site8205] | 10.3 ± 0.29
AAGTAAAAAAATAGCACACACACAAAAACACCCACA [CACACA_site1291] | 9.92 ± 0.16
TATATTGCCCTTCACACACACACATATATATATATA [CACACA_site2492] | 10 ± 0.13
AACAAACACGGACACACACACACACTAGAATGATTA [CACACA_site5364] | 10.2 ± 0.31
TATATATATAAACACACACACATATATATATATATA [CACACA_site4584] | 9.94 ± 0.14
ACCAAATCATATATAGCACACAAATTCTTTATTATT [CACACA_site8911] | 8.94 ± 0.38
